# Measurements taken from PubChem BioAssay.
# Active and inactive are the calls of the source. No rule for the calls is given here.
# Experiment: liver-stage malaria parasite load reduction – cell-based, known kinase inhibitor set, luminescence, hepatoma host viability (AID 624392);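 also: infected cells incubated roughly two days before readout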
# Conditions: Plasmodium liver stage in hepatoma cells, luciferase luminescence, concentration not given here; liver cell % of control: measured here: host liver cell viability; parasite % of control: stronger effect = lower value
Compound,liver cell % of control [%],parasite % of control
C=CC(=O)Nc1cccc(Oc2cc(Cl)nc3[nH]ccc23)c1,101,63.5% (inactive)
CC(C)C(CO)Nc1nc(NCc2ccc(S(N)(=O)=O)cc2)c2ncn(C(C)C)c2n1 (centres undefined),95.4,647% (inactive)
NS(=O)(=O)c1ccc(-c2ccc(C=C3SC(=O)NC3=O)o2)cc1,89,18.1% (active)
O=C(Nc1ccc(-c2csc(Nc3cccc(C(F)(F)F)c3)n2)cc1)c1cccc(C(F)(F)F)c1,101,45.1% (inactive)
COc1cc(NC(=O)c2csc(N)n2)cc(C(=O)Nc2cccc(C(F)(F)F)c2)c1,88.9,39.6% (inactive)
O=C(Nc1cccc(-c2csc(Nc3ccc(Cl)cc3)n2)c1)c1cc([N+](=O)[O-])cc(C(F)(F)F)c1,95.1,192% (inactive)
Cc1ccc([N+](=O)[O-])cc1S(=O)(=O)N(C)N=Cc1c[nH]c2ccc(Br)c[n+]12,93,3.49% (active)
O=C1NC(=O)C(=Cc2ccc(-c3ccc(S(=O)(=O)N4CCNCC4)cc3)o2)C(=O)N1,94.8,303% (inactive)
CC(C)n1cnc2c(Nc3cccc(F)c3)nc(NCCO)nc21,95.1,135% (inactive)
CCN1CCN(Cc2ccc(NC(=O)c3cc(NC(=O)c4cncc(-c5cccs5)c4)cc(OC)c3)cc2C(F)(F)F)CC1,101,88.5% (inactive)
COc1cc(N2CCC(O)CC2)ccc1Nc1nnc(Cl)c(Nc2ccccc2S(C)(=O)=O)n1,86.2,80.5% (inactive)
COc1cc(NC(=O)c2cncc(-c3ccc(C#N)cc3)c2)cc(C(=O)Nc2cccc(C(F)(F)F)c2)c1,98.8,101% (inactive)
